# Measurements reported in the supplement of paper PMC11732987, “Enantioselective OTUD7B fragment discovery through chemoproteomics screening and high-throughput optimisation” (Communications Chemistry, 2025).
# Unmarked numbers belong to inactive results.
# What was measured:
# Experiment in all cases: log2 ratio of Biotin-Ahx-Ub-VS probe labelling (fragment/DMSO); higher = less target engagement (more negative = stronger competition), active = hit call of the paper (q ≤ 0.05, log2 ratio ≤ -1)
# Settings in all cases: compound concentration: 200 uM; treatment time: 3 h
# [1] = target: T1, ALG13 (UniProt Q9NP73)
# T1 sequence (whole entry): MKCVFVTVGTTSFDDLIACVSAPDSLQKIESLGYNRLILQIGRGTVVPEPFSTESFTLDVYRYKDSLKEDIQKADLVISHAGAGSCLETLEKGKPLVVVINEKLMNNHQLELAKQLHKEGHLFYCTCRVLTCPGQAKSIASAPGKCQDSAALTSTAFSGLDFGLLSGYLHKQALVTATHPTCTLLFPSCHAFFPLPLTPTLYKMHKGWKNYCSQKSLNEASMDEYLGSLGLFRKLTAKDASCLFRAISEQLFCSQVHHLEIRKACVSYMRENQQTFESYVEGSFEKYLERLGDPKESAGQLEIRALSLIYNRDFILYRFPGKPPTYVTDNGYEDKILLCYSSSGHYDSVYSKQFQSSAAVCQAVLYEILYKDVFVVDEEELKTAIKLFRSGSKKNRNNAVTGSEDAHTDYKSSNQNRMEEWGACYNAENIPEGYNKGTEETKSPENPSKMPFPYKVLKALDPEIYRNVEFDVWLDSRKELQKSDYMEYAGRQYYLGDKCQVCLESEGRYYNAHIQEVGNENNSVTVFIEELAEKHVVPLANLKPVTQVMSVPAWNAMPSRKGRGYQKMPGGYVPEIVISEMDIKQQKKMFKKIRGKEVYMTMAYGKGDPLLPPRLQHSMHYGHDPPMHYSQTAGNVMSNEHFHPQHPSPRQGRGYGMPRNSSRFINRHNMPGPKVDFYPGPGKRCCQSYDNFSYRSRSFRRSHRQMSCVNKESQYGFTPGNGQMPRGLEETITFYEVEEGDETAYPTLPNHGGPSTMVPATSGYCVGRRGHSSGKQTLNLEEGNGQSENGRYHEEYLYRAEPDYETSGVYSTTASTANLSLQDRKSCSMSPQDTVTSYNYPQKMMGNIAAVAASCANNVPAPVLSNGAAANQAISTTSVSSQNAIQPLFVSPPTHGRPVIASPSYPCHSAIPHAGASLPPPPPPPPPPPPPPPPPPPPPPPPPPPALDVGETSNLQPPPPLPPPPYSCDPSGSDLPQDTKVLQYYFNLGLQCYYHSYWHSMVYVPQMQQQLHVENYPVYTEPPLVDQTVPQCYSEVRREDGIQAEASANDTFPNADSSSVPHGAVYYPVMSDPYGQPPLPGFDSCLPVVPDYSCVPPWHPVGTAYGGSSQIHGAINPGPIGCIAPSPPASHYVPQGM
# Summary of the method: (§1)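 HEK293T lysate (495 µg per sample, in Tris/CHAPS/IGEPAL buffer with protease inhibitors) was exposed in triplicate for 3 h to fragment at 200 µM or to vehicle, then to Biotin-Ahx-Ub-VS at 0.5 µM final for 1 h. Labelled DUBs were enriched on NeutrAvidin, digested with LysC and trypsin, and analysed by diaPASEF LC-MS/MS. Spectronaut label-free quantities were normalised to the global median, and values are average log2 ratios of fragment over vehicle from an unpaired t-test. Only proteins with ≥2 unique peptides were used.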
# [2] = target: ATXN3 (UniProt P54252)
# Summary of the method: as §1
# [3] = target: T2, BAP1 (UniProt Q92560)
# T2 sequence (whole entry): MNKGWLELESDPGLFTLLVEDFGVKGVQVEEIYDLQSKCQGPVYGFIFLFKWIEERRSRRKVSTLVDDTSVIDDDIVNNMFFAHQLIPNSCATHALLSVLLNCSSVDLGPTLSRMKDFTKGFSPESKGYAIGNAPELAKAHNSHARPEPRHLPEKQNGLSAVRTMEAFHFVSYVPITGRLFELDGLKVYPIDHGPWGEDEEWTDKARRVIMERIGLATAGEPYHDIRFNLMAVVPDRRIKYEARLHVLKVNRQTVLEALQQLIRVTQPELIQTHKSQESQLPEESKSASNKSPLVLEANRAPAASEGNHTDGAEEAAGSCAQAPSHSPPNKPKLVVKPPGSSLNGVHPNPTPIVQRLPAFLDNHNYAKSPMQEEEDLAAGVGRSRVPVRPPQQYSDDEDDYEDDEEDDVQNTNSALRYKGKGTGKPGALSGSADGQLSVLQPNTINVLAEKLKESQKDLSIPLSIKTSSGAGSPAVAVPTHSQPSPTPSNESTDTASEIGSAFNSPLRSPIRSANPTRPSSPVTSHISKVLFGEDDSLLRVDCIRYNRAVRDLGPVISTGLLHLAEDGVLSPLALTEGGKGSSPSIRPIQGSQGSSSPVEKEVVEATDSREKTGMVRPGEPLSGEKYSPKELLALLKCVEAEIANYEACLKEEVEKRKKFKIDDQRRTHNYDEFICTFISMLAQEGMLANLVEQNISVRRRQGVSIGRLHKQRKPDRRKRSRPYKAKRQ
# Summary of the method: as §1
# [4] = target: EIF3F (UniProt O00303)
# Summary of the method: as §1
# [5] = target: EIF3H (UniProt O15372)
# Summary of the method: as §1
# [6] = target: T3, FAM105A (UniProt Q9NUU6)
# T3 sequence (whole entry): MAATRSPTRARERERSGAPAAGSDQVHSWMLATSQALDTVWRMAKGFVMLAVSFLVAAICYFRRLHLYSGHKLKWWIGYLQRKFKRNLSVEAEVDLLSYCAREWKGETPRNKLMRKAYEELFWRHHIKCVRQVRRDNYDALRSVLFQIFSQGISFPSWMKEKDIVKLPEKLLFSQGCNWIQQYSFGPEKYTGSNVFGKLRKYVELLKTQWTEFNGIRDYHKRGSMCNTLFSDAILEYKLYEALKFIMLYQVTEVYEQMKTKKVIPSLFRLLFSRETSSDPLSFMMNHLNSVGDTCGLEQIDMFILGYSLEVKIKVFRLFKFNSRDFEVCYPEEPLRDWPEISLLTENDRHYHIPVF
# Summary of the method: as §1
# [7] = target: OTUB1 (UniProt Q96FW1)
# Summary of the method: as §1
# [8] = target: T4, OTUD4 (UniProt Q01804)
# T4 sequence (whole entry): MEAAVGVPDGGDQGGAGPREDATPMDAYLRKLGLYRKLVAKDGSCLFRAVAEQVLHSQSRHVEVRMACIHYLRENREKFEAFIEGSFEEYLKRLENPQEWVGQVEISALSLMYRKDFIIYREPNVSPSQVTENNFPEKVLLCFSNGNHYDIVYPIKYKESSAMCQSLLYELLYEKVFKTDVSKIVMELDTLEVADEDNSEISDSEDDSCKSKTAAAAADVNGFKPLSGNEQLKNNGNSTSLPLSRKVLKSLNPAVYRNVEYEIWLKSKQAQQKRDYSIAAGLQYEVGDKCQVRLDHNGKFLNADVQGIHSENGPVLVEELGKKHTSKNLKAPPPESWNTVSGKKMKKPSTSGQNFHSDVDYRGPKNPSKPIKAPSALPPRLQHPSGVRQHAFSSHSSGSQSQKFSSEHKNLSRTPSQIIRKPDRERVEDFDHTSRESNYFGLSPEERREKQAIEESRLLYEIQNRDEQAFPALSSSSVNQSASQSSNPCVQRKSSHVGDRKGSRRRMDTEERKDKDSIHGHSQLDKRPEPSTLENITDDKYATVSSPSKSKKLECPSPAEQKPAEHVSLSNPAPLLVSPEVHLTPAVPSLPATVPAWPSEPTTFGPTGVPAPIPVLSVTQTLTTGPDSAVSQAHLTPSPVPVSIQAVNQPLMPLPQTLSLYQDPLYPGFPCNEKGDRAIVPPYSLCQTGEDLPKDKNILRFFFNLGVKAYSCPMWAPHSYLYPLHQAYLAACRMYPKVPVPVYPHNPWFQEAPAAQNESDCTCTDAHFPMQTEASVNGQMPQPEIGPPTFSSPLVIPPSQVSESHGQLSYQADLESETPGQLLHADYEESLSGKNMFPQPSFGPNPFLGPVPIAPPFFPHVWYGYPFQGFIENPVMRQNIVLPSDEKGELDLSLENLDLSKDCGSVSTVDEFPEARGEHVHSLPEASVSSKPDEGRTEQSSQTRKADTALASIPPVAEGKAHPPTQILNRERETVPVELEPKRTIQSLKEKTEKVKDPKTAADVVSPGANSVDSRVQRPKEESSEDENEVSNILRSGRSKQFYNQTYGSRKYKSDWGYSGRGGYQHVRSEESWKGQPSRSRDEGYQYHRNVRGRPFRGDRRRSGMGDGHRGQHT
# Summary of the method: as §1
# [9] = target: T5, OTUD5 (UniProt Q96G74)
# T5 sequence (whole entry): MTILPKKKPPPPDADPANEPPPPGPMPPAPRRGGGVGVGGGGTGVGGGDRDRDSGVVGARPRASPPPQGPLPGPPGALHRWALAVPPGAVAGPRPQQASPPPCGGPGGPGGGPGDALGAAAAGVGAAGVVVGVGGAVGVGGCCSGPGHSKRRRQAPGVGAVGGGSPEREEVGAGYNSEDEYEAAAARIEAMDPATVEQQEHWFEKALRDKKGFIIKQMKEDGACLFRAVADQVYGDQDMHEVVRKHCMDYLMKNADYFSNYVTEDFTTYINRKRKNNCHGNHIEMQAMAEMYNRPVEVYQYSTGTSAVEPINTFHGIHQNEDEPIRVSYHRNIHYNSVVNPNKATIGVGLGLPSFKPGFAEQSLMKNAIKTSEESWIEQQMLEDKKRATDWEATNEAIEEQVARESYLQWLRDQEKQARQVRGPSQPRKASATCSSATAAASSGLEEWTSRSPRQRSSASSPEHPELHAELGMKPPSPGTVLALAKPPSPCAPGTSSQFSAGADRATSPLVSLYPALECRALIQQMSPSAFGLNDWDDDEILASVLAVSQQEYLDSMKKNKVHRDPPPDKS
# Summary of the method: as §1
# EIF3H, sequence (O15372 whole entry): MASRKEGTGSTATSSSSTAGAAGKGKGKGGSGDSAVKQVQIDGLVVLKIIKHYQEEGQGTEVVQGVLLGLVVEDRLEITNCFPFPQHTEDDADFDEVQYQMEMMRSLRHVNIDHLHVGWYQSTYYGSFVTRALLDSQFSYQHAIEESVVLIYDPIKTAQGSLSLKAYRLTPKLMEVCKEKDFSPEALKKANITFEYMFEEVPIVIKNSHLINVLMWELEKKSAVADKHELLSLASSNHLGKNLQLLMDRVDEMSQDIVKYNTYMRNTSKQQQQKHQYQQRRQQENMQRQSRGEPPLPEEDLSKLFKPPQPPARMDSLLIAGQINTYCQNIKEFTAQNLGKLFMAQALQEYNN
# EIF3F, sequence (O00303 whole entry): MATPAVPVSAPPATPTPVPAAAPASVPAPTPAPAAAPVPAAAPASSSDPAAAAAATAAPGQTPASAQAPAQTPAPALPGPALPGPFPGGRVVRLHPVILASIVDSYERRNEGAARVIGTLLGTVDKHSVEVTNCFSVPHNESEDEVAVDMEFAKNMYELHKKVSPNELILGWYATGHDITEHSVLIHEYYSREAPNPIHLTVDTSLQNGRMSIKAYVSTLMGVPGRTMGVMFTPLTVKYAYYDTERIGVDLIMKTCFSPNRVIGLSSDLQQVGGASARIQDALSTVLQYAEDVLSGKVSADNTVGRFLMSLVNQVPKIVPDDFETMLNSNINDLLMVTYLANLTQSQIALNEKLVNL
# OTUB1, sequence (Q96FW1 whole entry): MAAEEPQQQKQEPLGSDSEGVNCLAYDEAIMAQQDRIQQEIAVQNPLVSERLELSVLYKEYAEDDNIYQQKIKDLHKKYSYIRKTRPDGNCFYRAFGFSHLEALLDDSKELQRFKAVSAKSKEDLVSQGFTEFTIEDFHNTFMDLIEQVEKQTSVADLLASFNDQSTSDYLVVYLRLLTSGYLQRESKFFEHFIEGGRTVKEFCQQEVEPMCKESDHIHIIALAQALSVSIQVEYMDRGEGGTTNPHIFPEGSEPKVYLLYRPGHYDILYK
# ATXN3, sequence (P54252 whole entry): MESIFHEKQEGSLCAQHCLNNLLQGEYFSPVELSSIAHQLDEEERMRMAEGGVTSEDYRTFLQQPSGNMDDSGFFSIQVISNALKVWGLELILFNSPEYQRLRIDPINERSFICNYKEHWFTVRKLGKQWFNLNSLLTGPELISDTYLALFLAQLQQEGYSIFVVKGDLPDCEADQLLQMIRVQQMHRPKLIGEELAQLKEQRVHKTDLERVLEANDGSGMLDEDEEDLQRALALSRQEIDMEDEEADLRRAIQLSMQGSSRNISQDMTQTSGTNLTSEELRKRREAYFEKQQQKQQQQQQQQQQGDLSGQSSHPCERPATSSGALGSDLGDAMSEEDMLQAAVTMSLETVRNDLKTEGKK
smiles,measurement,setting,value
Cc1ccccc1C1(CNC(=O)CCl)CCOCC1,log2 ratio of Biotin-Ahx-Ub-VS probe labelling,[1],0.22
same,log2 ratio of Biotin-Ahx-Ub-VS probe labelling,[2],-0.273
same,log2 ratio of Biotin-Ahx-Ub-VS probe labelling,[3],-1.23 (active)
same,log2 ratio of Biotin-Ahx-Ub-VS probe labelling,[4],0.0678
same,log2 ratio of Biotin-Ahx-Ub-VS probe labelling,[5],0.00175
same,log2 ratio of Biotin-Ahx-Ub-VS probe labelling,[6],0.0441
same,log2 ratio of Biotin-Ahx-Ub-VS probe labelling,[7],-0.0623
same,log2 ratio of Biotin-Ahx-Ub-VS probe labelling,[8],-0.322
same,log2 ratio of Biotin-Ahx-Ub-VS probe labelling,[9],-0.157
